Bioassay records from PubChem BioAssay.
TGFb inhibitor: qHTS for Inhibitors of TGF-b; HepG2 CAGA-GFP TGF-b/SMAD3 reporter, GFP fluorescence, 18 h; TGF-beta stimulated, 500 pg/mL final; Potency, µM (top dose mostly 46.1 µM), inactives show at the highest dose activity, negative = inhibition, most hits filed as inhibitors; 410,000 compounds, 1.2% hits; note: % is set by controls: 0 for no effect and ±100 for the full control effect; nearly all actives have a fitted effect of over 65% in size
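TGF-beta reporter screen: HEPG2 CAGA-GFP, 1% FBS, 500 pg/mL TGF-beta final, 18 h; per-cell GFP summed per well; curves fitted and categorized by class.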
HepG2 tox: qHTS for Inhibitors of TGF-b: Cytotox Counterscreen. Potency, µM (top dose mostly 46.1 µM), without a hit: at the top dose activity change, negative = cytotoxicity, usual class: cytotoxic. HepG2 CAGA-GFP viability, ATP luminescence, 18 h. 410,000 compounds, 0.76% hits
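HepG2 CAGA-GFP cells (1000/well, DMEM with 1% FBS) received compound, then TGF-beta at 500 pg/mL final, and were incubated 18 hours at 37 degrees C. Viability was read by CellTiter-Glo luminescence. Media-only wells were set as complete cell-killing and DMSO as no toxicity.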
HT1080 IDH1KD tx: qHTS for induction of synthetic lethality in tumor cells producing 2HG: qHTS for the HT-1080-IDH1KD cell line; 360,000 compounds, 2% hits; Potency, µM (top dose mostly 46.1 µM), for inactives: at the highest dose activity, negative = toxicity, most hits filed as cytotoxic; HT-1080 IDH1 knockdown viability, ATP luminescence, 48 h; AID 686971, 2013;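 note: 0% = DMSO wells and -100% = cell-free medium wells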
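% activity derives from luminescence (CellTiter-Glo), normalised to DMSO and no-cell wells. HT-1080-IDH1KD cells, 750/well, had 48 h compound exposure at 37 °C.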
ATXN2 expr inh: Primary qHTS for Inhibitors of ATXN expression; 360,000 compounds, 0.72% hits; Potency, µM (titrated, usually from 57 µM), without a hit: at the top dose activity change, negative = inhibition, most hits filed as inhibitors; AID 1745845, 2022; HEK-293 ATXN2-luciferase reporter, luminescence, 24 h; note: % is set by controls: 0 for no effect and ±100 for the full control effect; nearly all actives have a fitted effect of over 55% in size
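qHTS (up to 57 uM final) was run with 24 h compound exposure of reporter cells at 37 °C. Each well was multiplexed: SteadyGlo luminescence measured ATXN2-luciferase expression after a fluorogenic Gly-Phe-AFC viability readout (25 uM final).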
ATXN viability: Viability Counterscreen for Primary qHTS for Inhibitors of ATXN expression. Potency, µM (series often up to 56.7 µM), most hits filed as cytotoxic. AID 651635, 2014. S2 cells (HEK-293 line with an ATXN2-luciferase reporter) viability, CellTiter-Fluor protease fluorescence, 24 h. 400,000 compounds, 0.49% hits; note: nearly all actives have a fitted effect of over 40% in size
HT1080NT lethal: qHTS for induction of synthetic lethality in tumor cells producing 2HG: qHTS for the HT-1080-NT fibrosarcoma cell line | HT-1080-NT fibrosarcoma viability, CellTiter-Glo ATP luminescence, 48 h | Potency, µM (titrated, usually from 46.1 µM), for inactives: at the top dose activity, negative = less viability, usual class: cytotoxic | 360,000 compounds, 1.6% hits | AID 686970, 2013;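 note: NT is the 2HG producing partner of a matched IDH1 knockdown line; 0% = DMSO-treated cells and -100% = media-only wells without cells; nearly all actives have a fitted effect of over 55% in size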
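750 cells/well, RPMI + 5% FBS; 2 h settle, compound pin-transfer, 48 h at 37 degrees C. CellTiter-Glo 10 min RT, luminescence. Normalized to DMSO and media-only wells.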
The depositor's hits bear a star; i = inactive; ? = inconclusive; nt = not tested or not shown. An excerpt weighted towards active compounds, which were near 3.8% of everything screened. Calls come from the whole dose curve; as a rule, active = well fitted curve in the direction sought with a large enough effect; inconclusive = small, poorly fitted or top-dose-only effect, or another doubt; inactive = no such curve, though single readings can be large; an effect the other way counts as inactive or inconclusive. Potency is the fitted concentration of half-maximal effect.

SMILES | TGFb inhibitor | HepG2 tox | HT1080 IDH1KD tx | ATXN2 expr inh | ATXN viability | HT1080NT lethal
Cc1nc2c(nc1C)C(=O)c1ccccc1C2=O | 2.2µM* | 3.5µM* | 18µM* | ? | ? | ?
O=C1C=C(c2ccccc2)C(=O)N1Nc1ccccc1 | ? | -98% | ? | ? | ? | -5%
Nc1nc(=O)n(C2CC(O)C(CO)O2)cc1Cl (stereo not drawn) | -5% | -2% | 6% | 5% | i | ?
CN(c1ccc(F)cc1)S(=O)(=O)N1CCCC(C(=O)NCc2ccccc2Cl)C1 (stereo not drawn) | 11µM* | -25% | nt | nt | nt | nt
Cc1ccc(S(=O)(=O)Nc2nc3ccccc3nc2NCc2ccco2)cc1 | -7% | -33% | 10µM* | 142% | i | ?
COc1cccc(Cn2cnc3c2c(=O)n(C)c(=O)n3C)c1 | -30% | -26% | nt | nt | nt | nt
C[C@@H]1CN([C@@H](C)CO)S(=O)(=O)c2ccc(Br)cc2O[C@H]1CN(C)Cc1ccc(-c2ccccc2)cc1 | ? | -63% | 21µM* | ? | ? | ?
CCn1c(O)c(N=NC(=S)NCC2CCCO2)c2ccccc21 (stereo not drawn) | 10µM* | -67% | -12% | nt | nt | -18%
CCSc1ncc(/C=N/Nc2ccc([N+](=O)[O-])cc2)n1C | ? | -6% | 13µM* | 66% | i | 13µM*
Cc1ccc(-c2noc(-c3ccc(NCc4ccco4)c([N+](=O)[O-])c3)n2)cc1 | -29% | 0% | nt | 25% | i | nt
CCOc1ccc2nc(N3CCCC(C(=O)NCCCN4CCCCC4)C3)sc2c1 (stereo not drawn) | -4% | -35% | ? | -20% | ? | 18µM*
COc1cccc(Nc2nc(NCCO)c3ccccc3n2)c1 | 13µM* | -36% | ? | -12% | i | ?
O=C1c2[nH]nc(-c3ccccc3O)c2C(c2cccc(Br)c2)N1Cc1ccncc1 (stereo not drawn) | ? | -38% | nt | ? | 11µM* | nt
CCCC[C@@H]1Cc2[nH][nH]c(=O)c2[C@H](c2ccc3ccccc3c2)O1 | nt | nt | 23µM* | 3% | i | 0%
COC(=O)c1cc2ccsc2n1CC(=O)Nc1cc(Cl)ccc1OC | ? | -21% | ? | -16% | i | 7.9µM*
CS(=O)(=O)N(CC(=O)N1CCN(c2cccc(Cl)c2)CC1)C1CCCCC1 | -6% | -2% | -1% | -1% | i | -1%
O=[N+]([O-])c1ccc(O)c(/C=N/Nc2ncnc3c2cnn3-c2ccccc2)c1 | ? | -78% | ? | 2.8µM* | ? | ?
CCCCNc1c(-c2cccc(SC3CCCCC3)c2)nc2ccc(Cl)cn12 | -10% | -15% | -21% | -5% | i | 0%
COc1cc(C(=O)Oc2c(CN3CCOCC3)cc(Cl)c3cccnc23)cc(OC)c1OC | 4µM* | -88% | ? | 1.6µM* | 1.6µM* | ?
CS(=O)(=O)c1ccc(Sc2nc3ccccc3s2)c([N+](=O)[O-])c1 | ? | -39% | 21µM* | ? | ? | -10%
O=c1c2ccccc2nc(/C=C/c2ccc3c(c2)OCO3)n1CCCO | ? | -4% | 6.5µM* | 22% | i | ?
COc1ccc(C(C)(O)c2nc(-c3cnc4ccccc4c3)cs2)cc1 (stereo not drawn) | -15% | -5% | -2% | 0% | ? | -2%
CCOc1ccccc1Nc1nc(-c2cccc(Cl)c2)c2c(n1)-c1ccccc1OC2 | -14% | 0% | nt | 4% | i | nt
CCN(CC)CCNCc1cc(Cl)ccc1OCc1ccccc1F | -1% | -32% | ? | -37% | i | 23µM*
COc1cc(OC)cc(-c2c(-c3cccs3)c3cc(-c4ccn[nH]4)ccc3n2C)c1 | 16µM* | -6% | ? | ? | ? | ?
SMILES | TGFb inhibitor | HepG2 tox | HT1080 IDH1KD tx | ATXN2 expr inh | ATXN viability | HT1080NT lethal
CCCn1ccc2c(OCC(=O)Nc3ccc(NC(C)=O)cc3)cccc2c1=O | 7% | -12% | -1% | -1% | i | -3%
CCc1nc2c(OCc3ccc(C(F)(F)F)cc3)cccn2c1N(C)C(C)=O | -6% | -11% | 5% | -15% | i | 14%
COC(=O)C1CCN(Cc2ccc3c(c2)CN(C(=O)c2cc(C)oc2C)CCO3)CC1 | nt | nt | nt | nt | i | nt
O=C1S/C(=C/c2ccc(N3CCOCC3)o2)C(=O)N1Cc1ccc(F)cc1 | 53% | -20% | 9% | -25% | i | 14%
CCc1ccc2c(c1)c(=O)c(C(=O)c1ccc(C)cc1)cn2CC(=O)Nc1ccc2c(c1)OCCO2 | -7% | -1% | nt | 12% | i | nt
O=C(O)CCS(=O)(=O)c1cccc2cccnc12 | 18% | 6% | 0% | 2% | i | 1%
CCOC(=O)N1C(COCc2ccccc2)C=CCS1(=O)=O (stereo not drawn) | -4% | -2% | nt | nt | nt | nt
Cc1ccc(NC(=O)COc2ccccc2CNC(C)(C)CC(C)(C)C)cc1 | ? | 11µM* | ? | 25µM* | 22µM* | ?
Cc1cc(/C=C2\SC(N)=NC2=O)c(C)n1-c1ccc(F)cc1 | -10% | 13µM* | 0% | 17% | i | 3%
CCCCN(CC)Cc1ccc(CNC(=O)Nc2ccc(F)cc2)o1 | ? | -30% | ? | -13% | i | 10µM*
